Source: PubChem BioAssay
L3MBTL1 inh – inhibitors of human L3MBTL1; AlphaScreen L3MBTL1–H3K9me1 peptide binding; Potency, µM (doses to about 57.1 µM), usual class: inhibitors; hit rate 0.66% among 230,000; AID 485360; also: nearly all actives have a fitted effect of over 60% in size
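L3MBTL1 (50 nM) pre-complexed 30 min with biotinylated H3(1-15)K9me1 peptide (75 nM), then compounds added for 30 min at room temperature; AlphaScreen streptavidin donor/nickel chelate acceptor beads (10 ug/mL final) read after 30 min dark incubation.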
BAZ2B block – BAZ2B (human) inhibition; hit rate 4.4% among 360,000; Potency, µM (highest dose often 114 µM), most hits filed as inhibitors; AlphaScreen BAZ2B-H3K14Ac peptide displacement; also: nearly all actives have a fitted effect of over 60% in size
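BAZ2B 50 nM plus b-H3(5-23)K14Ac 50 nM, PBS pH 7.4/0.01% Tween-20, 30 min RT; compound added (max 110 uM), 30 min RT; streptavidin donor/Ni-chelate acceptor beads 10 ug/mL final, 20 min dark; AlphaScreen read.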
Sfp inh – inhibitors of Bacillus subtilis Sfp phosphopantetheinyl transferase. hit rate 3.5% among 310,000. Potency, µM, usual class: inhibitors. Biochemical Sfp PPTase activity, qHTS. AID 1490;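 also: the enzyme is Sfp with the accession as filed and its product quenches rhodamine fluorescence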
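Fluorescence-quenching assay: 15 nM Sfp-PPTase preincubated 15 min at room temperature with compound, then 5 uM rhodamine-CoA and 12.5 uM BHQ-2-labelled YbbR peptide added. Fluorescence (ex 525/em 598 nm) read at start and after 30 min; difference gives rate.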
G9a inh – blocks human histone lysine methyltransferase G9a. Q96KQ7. G9a H3K9 monomethylation, AlphaScreen, 2 h. Potency, µM (top dose mostly 102 µM), hits mostly inhibitors. hit rate 8.8% among 350,000; also: nearly all actives have a fitted effect of over 75% in size
Target sequence (Q96KQ7 913-1193 limits assumed): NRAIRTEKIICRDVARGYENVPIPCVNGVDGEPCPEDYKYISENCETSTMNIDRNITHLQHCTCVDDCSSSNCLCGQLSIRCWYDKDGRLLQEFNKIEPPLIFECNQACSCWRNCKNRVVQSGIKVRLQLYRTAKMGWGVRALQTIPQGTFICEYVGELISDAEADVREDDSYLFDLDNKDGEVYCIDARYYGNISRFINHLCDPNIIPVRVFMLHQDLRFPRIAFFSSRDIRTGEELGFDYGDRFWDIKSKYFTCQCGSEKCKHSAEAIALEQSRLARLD
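Readings reflect AlphaScreen signal from monomethyl-H3K9 antibody detection. HMT at 20 nM; substrate b-H3K9 500 nM; cofactor SAM 20 uM; 2 h RT reaction; compounds tested as titrations in qHTS with 15 min preincubation.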
JMJD2A Tudor – blocks the human JMJD2A Tudor domain. O75164. hit rate 4.4% among 390,000. Potency, µM (titrated, usually from 114 µM), hits mostly inhibitors. AlphaScreen JMJD2A-Tudor / H3K4me3 peptide binding; also: nearly all actives have a fitted effect of over 50% in size
HP1b binding inh – blocks HP1-beta chromodomain binding to methylated histone tails; hit rate 0.56% among 390,000; Potency, µM (highest dose often 114 µM), actives largely listed as inhibitors; P83916; AlphaScreen HP1-beta / biotin-H3K9me3 peptide binding; also: nearly all actives have a fitted effect of over 70% in size
Target sequence (P83916 whole entry, looked up): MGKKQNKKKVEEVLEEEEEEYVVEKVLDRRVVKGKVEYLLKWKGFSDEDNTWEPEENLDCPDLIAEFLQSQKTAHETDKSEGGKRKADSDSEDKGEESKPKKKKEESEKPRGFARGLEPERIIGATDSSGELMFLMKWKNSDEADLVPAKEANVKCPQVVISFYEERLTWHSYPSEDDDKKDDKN
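Compound inhibition of the preformed complex between 50 nM HP1-beta and 50 nM biotinylated H3K9me3 peptide was read by AlphaScreen. Buffer was PBS pH 7.4 with 0.01% Tween-20. Incubations ran 30 min at room temperature, with 10 ug/mL donor/acceptor beads.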
A number is an active result; – = inactive; ? = inconclusive; · = no result shown; [ ] = another dose, or the depositor's remark. The list is not random: actives were taken first. Their share in the collection is about 12%. Calls follow the shape of the dose curve; as a rule, active = well fitted curve in the direction sought with a large enough effect; inconclusive = small, poorly fitted or top-dose-only effect, or another doubt; inactive = no such curve, though single readings can be large; an effect the other way counts as inactive or inconclusive.

SMILES	L3MBTL1 inh	BAZ2B block	Sfp inh	G9a inh	JMJD2A Tudor	HP1b binding inh
COc1cc(/C=C2/C(=O)CNC2=O)ccc1O	–	–	?	45µM	–	–
Cc1cccc(/C=C(\C#N)C(=O)Nc2ccccn2)c1	·	–	–	44.7µM	–	–
COc1ccc(OCC(O)Cn2c(NCCO)nc3c2c(=O)n(C)c(=O)n3C)cc1 (centres undefined)	·	–	·	–	–	–
CSc1n[nH]c(/N=C/c2oc(O)c3ccccc23)n1	·	?	–	20µM	–	–
Cc1cccc(C(=O)N(Cc2ccccc2F)C2CCS(=O)(=O)C2)c1 (centres undefined)	·	–	·	–	–	–
O=C(Nc1ccccc1)C1CCN(S(=O)(=O)c2cccs2)CC1	–	–	·	–	–	–
CCn1cc(C(=O)OCC(=O)Nc2c(C)cccc2C)c(=O)c2ccc(C)nc21	–	–	–	45µM	–	–
C/C(=N\Nc1ccc2nncn2n1)c1ccccn1	25µM	8.9µM	–	–	22µM	–
Fc1ccc(-c2nc3ccccn3c2NCc2ccc3c(c2)OCO3)cc1	–	·	–	?	?	?
CCCCOc1cccc(NC(=O)CSc2nnc(C)s2)c1	·	–	·	–	–	–
Cc1nnc(NC(=O)CSc2nnc(-c3ccoc3C)n2CC(C)C)s1	–	–	?	–[12.7 µM]	50.1µM	–
COc1cc(/C=C2/CCC/C(=C\c3cc(O)c(OC)c(Cl)c3)C2=O)cc(Cl)c1O	–	?	–	35µM	?	–
CCC(C)n1c(SCc2ccc(F)cc2Cl)nc2ccsc2c1=O (centres undefined)	·	–	·	–	–	–
Cc1cc(C)c(NC(=O)CCN2C(=O)c3ccccc3Sc3ncccc32)c(C)c1	·	?	·	–	–	–
CC1CCCN(CCOc2cccc(Oc3ccccc3)c2)C1 (centres undefined)	–	56.2µM	–	8.91µM	22.4µM	?
CC1(C)Cc2c(sc3c2C(=O)N(c2ccccc2)C2=NCCN23)CS1	–	?	89µM	–[0.501 µM]	–	–
CCOc1ccc(N(C)Cc2cc(=O)oc3ccc(OCC)cc23)cc1	·	17.8µM	–	10µM	?	–
COc1cc(C(=O)NC(=S)Nc2ccc([N+](=O)[O-])cc2C)cc(OC)c1OC	–	–	?	–	?	–
Cc1cc(C)nc(N/N=C/C2=C(O)CC(c3ccc(F)cc3)CC2=O)n1 (centres undefined)	·	22µM	–	–	32µM	–
Cc1ccc(NC(=O)COC(=O)CCc2nc3ccccc3c(=O)[nH]2)cc1Cl	–	–	–	35µM	–	–
Cn1c(=O)c(NC2CCCCC2)c2c3c(cccc31)C(=O)c1ccccc1-2	–	–	–	·	–	–
C=CC[n+]1c(-c2ccccc2)csc1NC(C)(C)C	?	50µM	–	?	–	?
CCN1CCN(S(=O)(=O)c2ccc(Cl)c(C(=O)Nc3cc(Cl)ccc3N3CCOCC3)c2)CC1	·	?	–	?	?	–
Cc1ccc(CNC(=O)C2CCN(S(=O)(=O)c3c(C)noc3/C=C/c3cccs3)CC2)cc1	·	·	·	–	–	–
Cc1nc2cc(C(=O)NCCC3=CCCCC3)ccc2n1-c1ccc(Br)cc1	·	–	·	–	–	–
SMILES	L3MBTL1 inh	BAZ2B block	Sfp inh	G9a inh	JMJD2A Tudor	HP1b binding inh
Cc1[nH][nH]c(=O)c1C(c1ccc(-c2cccc(Cl)c2)o1)c1c(C)[nH][nH]c1=O	·	40µM	45µM	·	45µM	?
COCCNC(=O)c1cnn2c1NC(c1ccco1)CC2C(F)(F)F (centres undefined)	–	–	–	–	–	–
CC(=O)c1cc2c(cc1NC(=O)CN1CCCCCCC1)OCO2	–	50.1µM	–	10µM	?	?
CN(C)c1ccc(C2CNC(c3ccc(Cl)c([N+](=O)[O-])c3)c3[nH]c4ccccc4c32)cc1 (centres undefined)	·	10µM	–	?	35µM	?
CCOC(=O)C1=C(CC)OC(N)=C(C#N)C1c1cccs1 (centres undefined)	·	–	–	50µM	–	–
Cc1nc2scc(C)n2c(=O)c1S(=O)(=O)Nc1ccc(F)cc1	·	–	–	–	–	–
CCOc1ccccc1C(=O)Nc1cc(-c2nc3cccnc3s2)ccc1C	·	32µM	·	10µM	?	–
O=C(Cn1cc(SCc2cccc(Cl)c2)c2ccccc21)N1CCCCCC1	·	–	·	–	–	–
CCCn1c(C)nc2c(NCCN(C)C)nc(C)nc21	·	·	–	·	·	·
CCOC(=O)c1c(NC(=O)Cc2coc3cc(C)cc(C)c23)sc2c1CCC2	·	–	·	–	–	–
O=C(Nc1ccccc1)C1CC(=O)N(Cc2ccccc2)C1 (centres undefined)	·	–	–	–	–	–
CN(C)CC(=O)c1ccc(-c2ccccc2)cc1	–	·	?	32µM	–	–
